Experimental data from PubChem BioAssay AID1159580 (chemical genetic matrix, 2015).
The whole screen tested about 5,500 compounds, of which about 2,000 (36%) were called active. About 18% were inconclusive and are not listed. No stated cut-off is given here; in the data, active means normalized growth mostly below about 0.91 (no sharp cut-off); inconclusive means no clear call, values can overlap the other calls; inactive means mostly above about 0.92. The list shows a part of the results.

Assay: chemical genetic growth profiling, strain panel (AID 1159580);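 further: tested at 20 µM; growth read once vehicle control cultures reached saturation at 30 °C; 1 = growth at the plate median or of vehicle wells; lower values mean less growth of the strain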
Settings: growth OD

Measured: normalized growth

O=C(NCO)c1cccnc1
inactive: S. cerevisiae deletion strains, locus YJR075W, strain HOC1, active compounds read low 0.992 | S. cerevisiae deletion strains, locus YKL009W, strain mrt4, active compounds read low 0.984 | S. cerevisiae deletion strains, locus YKL068W, active compounds read low 0.974 | S. cerevisiae deletion strains, locus YKL085W, strain MDH1 (second series), active compounds read low 1 | S. cerevisiae deletion strains, locus YKL085W, strain MDH1, active compounds read low 1 | S. cerevisiae deletion strains, locus YKL160W, strain elf1, active compounds read low 1.01 | S. cerevisiae deletion strains, locus YKL190W, strain CNB1, active compounds read low 0.997 | S. cerevisiae deletion strains, locus YKR001C, strain vps1, active compounds read low 0.99 | S. cerevisiae deletion strains, locus YKR026C, strain gcn3, active compounds read low 1.01 | S. cerevisiae deletion strains, locus YKR091W, strain srl3, active compounds read low 1 | S. cerevisiae deletion strains, locus YLL001W, strain dnm1, active compounds read low 0.992 | S. cerevisiae deletion strains, locus YLL026W, active compounds read low 1 | S. cerevisiae deletion strains, locus YLL041C, strain sdh2, active compounds read low 1.01 | S. cerevisiae deletion strains, locus YLR027C, strain aat2, active compounds read low 1.01 | S. cerevisiae deletion strains, locus YLR039C, strain RIC1, active compounds read low 0.939 | S. cerevisiae deletion strains, locus YLR058C, strain SHM2, active compounds read low 0.986 | S. cerevisiae deletion strains, locus YLR102C, strain apc9, active compounds read low 0.985 | S. cerevisiae deletion strains, locus YLR113W, strain HOG1, active compounds read low 0.997 | S. cerevisiae deletion strains, locus YLR221C, strain rsa3, active compounds read low 1.01 | S. cerevisiae deletion strains, locus YLR258W, strain gsy2, active compounds read low 1.01 | S. cerevisiae deletion strains, locus YLR262C, strain YPT6 (second series), active compounds read low 0.995 | S. cerevisiae deletion strains, locus YLR262C, strain YPT6, active compounds read low 0.954 | S. cerevisiae deletion strains, locus YLR268W, strain sec22, active compounds read low 0.993 | S. cerevisiae deletion strains, locus YLR320W, strain mms22, active compounds read low 1 | S. cerevisiae deletion strains, locus YLR330W, strain CHS5, active compounds read low 0.981 | S. cerevisiae deletion strains, locus YLR342W, strain FKS1 (second series), active compounds read low 1.01 | S. cerevisiae deletion strains, locus YLR342W, strain FKS1, active compounds read low 1.01 | S. cerevisiae deletion strains, locus YLR357W, strain rsc2, active compounds read low 0.974 | S. cerevisiae deletion strains, locus YLR370C, strain arc18, active compounds read low 1.01 | S. cerevisiae deletion strains, locus YLR371W, strain rom2, active compounds read low 0.971 | S. cerevisiae deletion strains, locus YLR384C, strain iki3, active compounds read low 0.997 | S. cerevisiae deletion strains, locus YLR418C, strain cdc73, active compounds read low 1.03 | S. cerevisiae deletion strains, locus YML016C, strain PPZ1, active compounds read low 0.998 | S. cerevisiae deletion strains, locus YML032C, strain rad52, active compounds read low 0.975 | S. cerevisiae deletion strains, locus YML120C, strain ndi1, active compounds read low 1.01 | S. cerevisiae deletion strains, locus YML124C, strain tub3, active compounds read low 1 | S. cerevisiae deletion strains, locus YMR058W, strain fet3, active compounds read low 1 | S. cerevisiae deletion strains, locus YMR078C, strain ctf18, active compounds read low 0.993 | S. cerevisiae deletion strains, locus YMR125W, strain sto1, active compounds read low 0.997 | S. cerevisiae deletion strains, locus YMR129W, active compounds read low 0.987 | S. cerevisiae deletion strains, locus YMR205C, strain PFK2, active compounds read low 0.992 | S. cerevisiae deletion strains, locus YMR223W, strain ubp8, active compounds read low 0.988 | S. cerevisiae deletion strains, locus YMR231W, strain pep5, active compounds read low 1.01 | S. cerevisiae deletion strains, locus YMR263W, strain SAP30, active compounds read low 0.999 | S. cerevisiae deletion strains, locus YMR307W, strain GAS1, active compounds read low 1.08 | S. cerevisiae deletion strains, locus YNL067W, strain RPL9B, active compounds read low 0.995 | S. cerevisiae deletion strains, locus YNL071W, strain lat1, active compounds read low 1.02 | S. cerevisiae deletion strains, locus YNL128W, strain TEP1, active compounds read low 0.999 | S. cerevisiae deletion strains, locus YNL153C, strain GIM3, active compounds read low 1 | S. cerevisiae deletion strains, locus YNL183C, strain NPR1, active compounds read low 0.92 | S. cerevisiae deletion strains, locus YNL209W, strain ssb2, active compounds read low 0.999 | S. cerevisiae deletion strains, locus YNL233W, strain BNI4, active compounds read low 1.01 | S. cerevisiae deletion strains, locus YNL248C, strain rpa49, active compounds read low 1 | S. cerevisiae deletion strains, locus YNL250W, strain rad50, active compounds read low 0.983 | S. cerevisiae deletion strains, locus YNL271C, strain bni1, active compounds read low 0.978 | S. cerevisiae deletion strains, locus YNL298W, strain CLA4, active compounds read low 0.996 | S. cerevisiae deletion strains, locus YNL307C, strain MCK1, active compounds read low 0.993 | S. cerevisiae deletion strains, locus YNL322C, strain KRE1 (second series), active compounds read low 1.01 | S. cerevisiae deletion strains, locus YNL322C, strain KRE1, active compounds read low 0.986 | S. cerevisiae deletion strains, locus YNR049C, strain mso1, active compounds read low 1.01 | S. cerevisiae deletion strains, locus YNR052C, strain pop2, active compounds read low 0.984 | S. cerevisiae deletion strains, locus YOL006C, strain TOP1, active compounds read low 0.997 | S. cerevisiae deletion strains, locus YOL012C, strain htz1 0.887 | S. cerevisiae deletion strains, locus YOL147C, strain pex11, active compounds read low 0.988 | S. cerevisiae deletion strains, locus YOR001W, strain rrp6, active compounds read low 0.999 | S. cerevisiae deletion strains, locus YOR061W, strain CKA2, active compounds read low 0.991 | S. cerevisiae deletion strains, locus YOR069W, strain VPS5, active compounds read low 0.989 | S. cerevisiae deletion strains, locus YOR070C, strain gyp1, active compounds read low 1 | S. cerevisiae deletion strains, locus YOR080W, strain dia2, active compounds read low 1 | S. cerevisiae deletion strains, locus YOR083W, strain WHI5, active compounds read low 1 | S. cerevisiae deletion strains, locus YOR106W, strain vam3, active compounds read low 1.02 | S. cerevisiae deletion strains, locus YOR136W, strain idh2, active compounds read low 0.982 | S. cerevisiae deletion strains, locus YOR144C, strain elg1, active compounds read low 0.978 | S. cerevisiae deletion strains, locus YOR184W, strain ser1, active compounds read low 0.959 | S. cerevisiae deletion strains, locus YOR231W, strain MKK1, active compounds read low 0.98 | S. cerevisiae deletion strains, locus YOR265W, strain rbl2, active compounds read low 1.01 | S. cerevisiae deletion strains, locus YOR270C, strain vph1, active compounds read low 1.02 | S. cerevisiae deletion strains, locus YOR290C, strain snf2, active compounds read low 0.943 | S. cerevisiae deletion strains, locus YOR316C, strain cot1, active compounds read low 0.997 | S. cerevisiae deletion strains, locus YPL051W, strain arl3, active compounds read low 1 | S. cerevisiae deletion strains, locus YPL055C, strain LGE1, active compounds read low 1.02 | S. cerevisiae deletion strains, locus YPL078C, strain atp4, active compounds read low 1.01 | S. cerevisiae deletion strains, locus YPL106C, strain sse1, active compounds read low 0.998 | S. cerevisiae deletion strains, locus YPL240C, strain hsp82, active compounds read low 1.02 | S. cerevisiae deletion strains, locus YPL241C, strain CIN2, active compounds read low 0.958 | S. cerevisiae deletion strains, locus YPL256C, strain CLN2, active compounds read low 0.985 | S. cerevisiae deletion strains, locus YPR119W, strain clb2, active compounds read low 0.986 | S. cerevisiae deletion strains, locus YPR141C, strain kar3, active compounds read low 0.992 | S. cerevisiae deletion strains, locus YPR163C, strain tif3, active compounds read low 0.989 | S. cerevisiae deletion strains, locus YPR167C, strain met16, active compounds read low 1 | S. cerevisiae deletion strains, strain wtn01, active compounds read low 0.996 | S. cerevisiae strains, strain wild type, active compounds read low 0.986
